In the supplement of paper PMC5662767:

System: Drosophila S2 cl14 SmoIP sensor cells
Test: normalized SmoIP GFP fluorescence (untreated unstimulated = 0%, untreated Hh-stimulated = 100%); higher = more Smo activation sensor fluorescence
Details: compound concentration: 2 uM, 24 h
[1] = stimulation: Hh conditioned medium (+Hh)
[2] = stimulation: mock conditioned medium (-Hh)
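Also: flow cytometry read-out as median GFP intensity of gated cells, compounds added 30 min before Hh-conditioned or mock medium, mock-treated cells serving as unstimulated baseline.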

Row | SMILES | normalized SmoIP GFP fluorescence [1] [%] | normalized SmoIP GFP fluorescence [2] [%]
1 | Cc1ccc(-c2cc(C(F)(F)F)nn2-c2ccc(S(N)(=O)=O)cc2)cc1 [Celecoxib] | 111 | 2.11
2 | CCc1cc2c(cc1CC)CC(NC[C@H](O)c1ccc(O)c3[nH]c(=O)ccc13)C2 [indacaterol-maleate] | 107 | -2.82
3 | Cc1ccc(C(=O)NCCCCCC(=O)Nc2ccccc2N)cc1 [rg2833-rgfp109] | 101 | -3.05
4 | O=C(Cc1ccc(-c2ccc(OCCN3CCOCC3)cc2)cn1)NCc1ccccc1 | 108 | 23.9
